Screens: PubChem, several laboratories
PfGluPho inh: PfG6PD (Plasmodium falciparum) enzyme inhibition | inhibition, % at 20 µM | 0.78% of 350,000 active | PfGluPho enzyme, NADPH resazurin-diaphorase fluorescence | AID 504690;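 active = inhibition reaching at least a set limit at 20 µM in the primary screen, cut at about 59% in these data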;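 also: 0% = DMSO wells with substrate and 100% = DMSO wells lacking glucose-6-phosphate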
H9c2 protect: myocardial damage modulation in H9c2 cells; H9c2 cardiomyocytes, H2O2 injury protection, ATPLite, 2 h; AID 588492; 0.63% of 360,000 active; protection from H2O2 cell death, % at 20 µM;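 active = compounds giving at least 50% protection of heart cells from peroxide-induced death in the single-dose screen, raw or plate-pattern-corrected value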;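 also: 0% = DMSO wells with peroxide and 100% = DMSO wells without peroxide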
ALR inh: human ALR oxidase inhibition via reduced H2O2 | purified ALR, DTT oxidation, H2O2 HRP-luminol luminescence | inhibition, % (no concentration beside the values) | 3.8% of 290,000 active;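 active = mean replicate inhibition above about 79%, with every replicate also reaching it, limit read from the data; inconclusive = only one of the two criteria met; inactive = mean below limit and not every replicate reaching it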
Target sequence (P55789 whole entry, looked up): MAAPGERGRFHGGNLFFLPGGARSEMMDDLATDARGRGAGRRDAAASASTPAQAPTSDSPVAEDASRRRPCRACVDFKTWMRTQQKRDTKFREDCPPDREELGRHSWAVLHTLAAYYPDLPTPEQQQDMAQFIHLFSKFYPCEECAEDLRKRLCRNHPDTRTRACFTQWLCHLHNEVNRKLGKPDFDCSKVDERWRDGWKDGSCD
PHOSPHO1 inh: blocks human PHOSPHO1 phosphatase activity; Q8TCT1; recombinant PHOSPHO1, absorbance phosphatase assay; inhibition, % at 13.3 µM; 1.1% of 290,000 active; AID 1565; in the data active = inhibition above about 60%
Target sequence (Q8TCT1 whole entry, looked up): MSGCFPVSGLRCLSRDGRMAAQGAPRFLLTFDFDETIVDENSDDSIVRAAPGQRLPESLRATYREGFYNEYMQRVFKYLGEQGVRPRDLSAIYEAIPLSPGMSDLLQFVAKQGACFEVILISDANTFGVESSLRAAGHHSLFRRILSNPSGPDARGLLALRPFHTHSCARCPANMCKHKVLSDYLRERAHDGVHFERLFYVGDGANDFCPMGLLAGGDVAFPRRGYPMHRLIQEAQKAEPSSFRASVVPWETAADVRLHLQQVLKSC
PfM18AAP inh-1: blocks P. falciparum M18 aspartyl aminopeptidase; inhibition, % at 7.35 µM; 1.2% of 290,000 active; recombinant PfM18AAP, H-Glu-NHMec fluorogenic cleavage;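 active = inhibition above the campaign mean inhibition over all tested compounds plus 3 SD, cut at about 28% in these data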;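 also: 0% = plate median of test compound wells and 100% = 2 mM ZnCl2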
PfM18AAP inh-2: confirmation of Plasmodium falciparum M18 aspartyl aminopeptidase inhibitors; shares compounds with PfM18AAP inh-1; recombinant PfM18AAP, H-Glu-NHMec fluorogenic cleavage; inhibition, % at 7.35 µM; 28% of 2,400 active; AID 2170;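 active = mean inhibition over replicate wells above the hit cutoff set for the earlier primary screen, cut at about 29% in these data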;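 also: 0% = median of test compound wells and 100% = 2 mM ZnCl2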
CTSL1 counter: Cathepsin L (human) inhibition, confirmation. shares compounds with PfM18AAP inh-1. purified cathepsin L1, Z-Leu-Arg-MCA fluorescence. inhibition, % at 5.96 µM. 2,400 tested, under 10 active. AID 2178;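 active = average inhibition across replicates above the hit cutoff set in the earlier primary screen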;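 also: 0% = median of test compound wells and 100% = Z-Phe-Ala-diazomethylketone 1 µM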
PfGluPho conf: PfG6PD inhibition, single-dose confirmed. shares compounds with PfGluPho inh. recombinant PfGluPho, NADPH-diaphorase-resazurin fluorescence. inhibition, % at 20 µM. 34% of 2,400 active;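 active = inhibition of at least 50% at 20 µM in any single replicate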;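 also: 0% = DMSO with substrate and 100% = DMSO lacking glucose-6-phosphate substrate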
Diaph ctr 10uM: inhibits diaphorase or oxidizes, flagging false PfG6PD hits; shares compounds with PfGluPho inh; diaphorase-coupled resazurin reduction, fluorescence, NADPH 10 uM; inhibition, % at 20 µM; 39% of 820 active;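 active = average inhibition reaching 50% or more with the compound at 20 µM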;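 also: resorufin red fluorescence formed as diaphorase reduces resazurin using NADPH; 0% = DMSO with enzyme and 100% = DMSO without enzyme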
Diaph ctr 30uM: counter-screen for P. falciparum G6PD inhibitors: diaphorase inhibitors, oxidizers | AID 504863 | 29% of 820 active | shares compounds with PfGluPho inh | inhibition, % at 20 µM | Diaphorase/resazurin coupled assay, resorufin fluorescence, 30 uM NADPH;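 active = inhibition averaging 50% or more, tested at 20 µM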;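 also: 0% = DMSO with enzyme and 100% = DMSO wells lacking diaphorase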
* = called active by the depositor; ? = inconclusive; nt = no result given. An excerpt weighted towards active compounds, which were near 5.6% of everything screened.

SMILES	PfGluPho inh	H9c2 protect	ALR inh	PHOSPHO1 inh	PfM18AAP inh-1	PfM18AAP inh-2	CTSL1 counter	others
COc1ccc(S(=O)(=O)N(CC(=O)NCc2cccnc2)c2ccc(C)cc2)cc1OC	3	4	-11	36	1	nt	nt
Cc1cccc(NC(=O)C2Cc3ccccc3O/C2=N\O)c1 (stereo not given)	1	-2	-11	37	2	nt	nt
Fc1ccc(C[n+]2csc3ccccc32)cc1	64*	-4	4	32	36*	-5	-1	PfGluPho conf=31
Clc1ccc(N=c2ssnc2Cl)nc1	87*	-6	37	92*	39*	24	-4	PfGluPho conf=52*;Diaph ctr 10uM=-22;Diaph ctr 30uM=-18
Cc1ccc(NC(=S)N(CCN(C)C)Cc2cccs2)c(C)c1	61*	-2	6	14	36*	7	1	PfGluPho conf=42
O=C(Nc1ccc(C(=O)NCCCN2CCN(c3ccc(F)cc3)CC2)cc1)C1=CSCCO1	0	-1	2	26	-1	nt	nt
Cc1ccn2c(C(=O)NNC(=O)Nc3ccc(Cl)cc3)c(C)nc2c1	-3	0	?	26	64*	48*	-4
S=c1[nH]c(-c2ccccc2)cn1-c1ccccc1	53	-10	97*	20	46*	35*	-2
O=C(Cc1ccccc1)Nc1ccc2c(c1)CCC2	-4	-3	-7	-8	4	nt	nt
CCN(CC)CCN1CCN(c2cnc(C)cn2)CC1	nt	1	nt	nt	nt	nt	nt
Cc1ccc(S(=O)(=O)CCC(=O)Nc2nnc(-c3cccs3)o2)cc1	0	8	-3	nt	nt	nt	nt
O=c1c2ccccc2sn1-c1ccccc1	112*	-44	59	-48	56*	52*	0	PfGluPho conf=114*;Diaph ctr 10uM=-4;Diaph ctr 30uM=-16
CC(=O)Nc1ccc2c(CSc3nncs3)cc(=O)oc2c1	8	2	-16	5	20	nt	nt
CC[n+]1c(C)sc2c3ccsc3ccc21	70*	2	46	-44	55*	9	6	PfGluPho conf=27
O=CN/C=C/c1cc(O)ccc1O	48	-8	98*	33	61*	83*	0
COC(=O)c1cc(O)c(O)c(O)c1	17	9	96*	-4	32*	-5	10
COc1ccc(OC)c(Nc2c3ccccc3nc3ccccc23)c1	7	-17	?	38	6	nt	nt
O=c1[nH]nc(CNc2ccc(O)cc2)c2ccccc12	59*	87*	100*	10	35*	-18	0	PfGluPho conf=48*;Diaph ctr 10uM=1;Diaph ctr 30uM=6
CCNc1nc(NCC)nc(N/N=C/c2ccc(O)c(O)c2)n1	-2	15	99*	24	47*	33*	0
CC1=CN2C(=N)/C(=C/c3ccco3)C(=O)N=C2S1	8	-18	11	2	-2	nt	nt
NC(=O)c1c(NC(NC(=O)c2ccco2)C(=O)c2ccc(Cl)cc2)sc2c1CCCC2 (stereo not given)	-9	1	-2	100*	38*	-22	1
Cc1cc(C)nc(SSc2nc(C)cc(C)n2)n1	65*	-6	nt	-44	61*	28	5	PfGluPho conf=64*;Diaph ctr 10uM=-5;Diaph ctr 30uM=-14
Cc1ccc(CNC(=O)C2CCC(=O)N(Cc3cccc(F)c3)C2)s1 (stereo not given)	1	0	nt	nt	nt	nt	nt
S=C(Nc1ccc(Cl)cc1Cl)Nn1cnnc1	47	1	-5	1	79*	77*	0	PfGluPho conf=-24
COC(=O)C(NNc1ccc(F)cc1)(NC(=O)c1ccccc1)C(F)(F)F (stereo not given)	5	-4	0	0	-3	nt	nt
SMILES	PfGluPho inh	H9c2 protect	ALR inh	PHOSPHO1 inh	PfM18AAP inh-1	PfM18AAP inh-2	CTSL1 counter	others
CCOC(=O)N1CCC(NC(=O)CS(=O)(=O)Cc2nc(-c3ccccc3Cl)oc2C)CC1	-13	-7	19	14	-5	nt	nt
O=C(CSC(=S)N1CCCC1)N1CCN(S(=O)(=O)c2cccc([N+](=O)[O-])c2)CC1	-5	4	-6	-17	5	nt	nt
O=C(NNc1ccc([N+](=O)[O-])cc1)Nc1ccccc1	74*	-9	nt	nt	55*	32*	1	PfGluPho conf=0
Cc1nnc(SCC(=O)Nc2ccccc2)n(N)c1=O	15	14	nt	40	-6	nt	nt
COc1ccc(CN(C)Cc2c(O)ccc3ccccc23)cc1	13	-6	50	6	47*	-64	-2
COC(=O)c1ccc(CNC(=O)CNC(=O)c2sc3ccccc3c2Cl)cc1	-8	-8	nt	nt	nt	nt	nt
O=C(CN1CCN(S(=O)(=O)c2ccc(Br)s2)CC1)NCC1CCCCC1	-25	-3	nt	nt	nt	nt	nt
CCN1CCN(C(=O)CCc2nnc(CCc3ccccc3OC)o2)[C@@H](C)C1=O	0	-3	3	51	4	nt	nt
O=C(CCC(=O)N1CCN(c2ccc(O)cc2)CC1)c1cccs1	50	-7	99*	20	53*	-18	-29
O=C(CN1CCN(c2ccc(O)cc2)CC1)Nc1ccc2c(c1)OCCO2	71*	-10	78*	23	38*	-2	5	PfGluPho conf=21
CC(=O)Nc1ccc(S(=O)(=O)NNc2ccc([N+](=O)[O-])cc2)cc1	75*	8	98*	nt	46*	-13	2	PfGluPho conf=33
O=C(O)c1ccc(-n2cccc2/C=C2/SC(=O)N(CC(=O)N3CCCC3)C2=O)cc1	12	4	2	23	12	nt	nt
Cc1ccc(-c2n[nH]c(=S)n2/N=C/c2ccc(C)o2)cc1	43	-7	-27	32	18	nt	nt
O=c1cc2oc3cc(O)c(O)cc3c(-c3ccccc3[N+](=O)[O-])c-2cc1O	18	24	4	32	59*	49*	-1
COc1ccc2oc(C)c(C(N)=O)c2c1	-15	4	-7	1	2	nt	nt
O=C(Nc1ccc(Br)cc1)C1CCCN(C2=NS(=O)(=O)c3ccccc32)C1 (stereo not given)	-7	3	1	nt	nt	nt	nt
CC(=O)c1sc2nsc(SCCN3CCOCC3)c2c1N	78*	5	?	86*	60*	10	0	PfGluPho conf=-17
CN(C)S(=O)(=O)c1cccc(-n2sc3ccccc3c2=O)c1	115*	-2	nt	6	43*	43*	2	PfGluPho conf=111*;Diaph ctr 10uM=-25;Diaph ctr 30uM=-24
COc1cc(-c2n[nH]c(=S)n2-c2ccc(C)cc2)cc(OC)c1OC	38	-2	66	-34	11	nt	nt
C=CCc1c(C)nc(C)nc1N/N=C/c1ccccc1O	68*	28	42	3	49*	-36	3	PfGluPho conf=5
CN(NC1OC(=O)c2ccccc21)c1ccc(Cl)cc1[N+](=O)[O-] (stereo not given)	-19	5	2	4	-5	nt	nt
